The term inhibition denotes the relative decrease from the control value, in per cent.

A number with no mark means an inactive call. For some of these results: Entries with a potency or affinity are not part of this list. Calls of active or inactive are those of the source. Unless noted, how the calls were made is not given here.

The values that follow come from PubChem BioAssay.

Experiment [1] is described as follows: antimalarial activity against Dd2 strain (AID 2302;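 active means growth inhibition above 50% at the single 2 µM test dose, taken to imply half-maximal potency below 2 µM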;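 further: 0% = DMSO untreated growth and 100% = chloroquine plus artemisinin killed control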). The settings on record: P. falciparum Dd2 in RBCs, LDH growth readout, 72 h; at 2 µM; active compounds read high.
Experiment [2] can be described thus: human hepatoma cell viability loss – ATP luminescence, cytotoxicity control for P. falciparum antimalarial project, primary screen (AID 2303;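 active means inhibition above 50%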;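 further: 0% = DMSO wells and 100% = digitonin-killed cells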). The settings on record: HepG2 viability, 24-48 h, at 10 µM, active compounds read high.
Experiment [3] concerns the target L-lactate dehydrogenase (Plasmodium falciparum (isolate CDC / Honduras)) (UniProt Q27743). As to the kind of experiment: PfLDH activity inhibition – cell lysate, 3D7 strain, counter-screen for P. falciparum growth inhibition project (AID 2304).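 Further: 0% = vehicle and 100% = reference inhibitor.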 The following applies: P. falciparum 3D7 crude extract, LDH APAD/NBT absorbance; at 2 µM; active compounds read high. In general terms: The purpose of a counterscreen is to sort out artefacts and off-target activity.

Experiment [4] in a line: inhibition of 3D7 malaria parasite growth – strain 3D7 (AID 2306).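 Further: 0% = DMSO wells and 100% = chloroquine plus artemisinin control wells.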 The following applies: P. falciparum 3D7 erythrocytic growth, LDH absorbance, 72 h; at 2 µM; active compounds read high.
Experiment [5] concerns the target Calcium-dependent protein kinase 1 (Plasmodium falciparum (isolate 3D7)) (UniProt P62344). As to the kind of experiment: PfCDPK1 kinase inhibitors, biochemical, TCAMS library (AID 1159585; cut-off not given, nearly all actives have IC50 up to about 0.98 µM;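 further: inhibitors leave more ATP so luminescence rises with inhibition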). The settings on record: recombinant PfCDPK1, Kinase-Glo ATP depletion luminescence.
In experiment [6] the target is Plasmodium falciparum protein kinase 6 (PK6, PF3D7_1337100) (UniProt Q8IDW1). Briefly: PfPK6 kinase inhibitors, biochemical, TCAMS library (AID 1159586). The settings on record: recombinant PfPK6, Kinase-Glo ATP depletion luminescence.
Experiment [7] concerns the target Protein kinase 7 (PK7), Plasmodium falciparum 3D7 (PF3D7_0213400) (UniProt Q7YTF7). As to the kind of experiment: inhibition of Plasmodium PK7 catalytic activity – biochemical, TCAMS antimalarial set, Kinase-Glo luminescence (AID 1159587). The following applies: recombinant PfPK7, Kinase-Glo ATP depletion luminescence. Background: In Kinase-Glo more light means more ATP remaining.

For experiment [8], the target named is Calcium-dependent protein kinase 4 (Plasmodium falciparum (isolate 3D7)) (UniProt Q8IBS5). As to the kind of experiment: PfCDPK4 kinase inhibitors, biochemical, TCAMS library (AID 1159588; cut-off not given, nearly all actives have IC50 up to about 0.91 µM). The following applies: recombinant PfCDPK4, Kinase-Glo ATP depletion luminescence.
Sequence of Calcium-dependent protein kinase 4 (Plasmodium falciparum (isolate 3D7)) (Q8IBS5 whole entry, looked up): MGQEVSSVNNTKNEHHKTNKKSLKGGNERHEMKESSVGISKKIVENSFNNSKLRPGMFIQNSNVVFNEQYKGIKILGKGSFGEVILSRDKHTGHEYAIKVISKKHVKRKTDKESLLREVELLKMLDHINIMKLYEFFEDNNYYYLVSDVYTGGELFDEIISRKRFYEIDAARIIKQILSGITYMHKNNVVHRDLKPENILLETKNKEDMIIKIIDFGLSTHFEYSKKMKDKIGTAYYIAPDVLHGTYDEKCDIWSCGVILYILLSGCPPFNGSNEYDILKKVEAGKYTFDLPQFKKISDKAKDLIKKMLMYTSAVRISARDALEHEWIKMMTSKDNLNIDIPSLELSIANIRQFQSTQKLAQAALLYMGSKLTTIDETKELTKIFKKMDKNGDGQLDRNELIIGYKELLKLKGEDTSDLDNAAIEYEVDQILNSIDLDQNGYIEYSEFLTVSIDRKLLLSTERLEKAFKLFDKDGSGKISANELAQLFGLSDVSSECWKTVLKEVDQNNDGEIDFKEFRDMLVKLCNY

Sequence of Protein kinase 7 (PK7), Plasmodium falciparum 3D7 (PF3D7_0213400) (Q7YTF7 1-343): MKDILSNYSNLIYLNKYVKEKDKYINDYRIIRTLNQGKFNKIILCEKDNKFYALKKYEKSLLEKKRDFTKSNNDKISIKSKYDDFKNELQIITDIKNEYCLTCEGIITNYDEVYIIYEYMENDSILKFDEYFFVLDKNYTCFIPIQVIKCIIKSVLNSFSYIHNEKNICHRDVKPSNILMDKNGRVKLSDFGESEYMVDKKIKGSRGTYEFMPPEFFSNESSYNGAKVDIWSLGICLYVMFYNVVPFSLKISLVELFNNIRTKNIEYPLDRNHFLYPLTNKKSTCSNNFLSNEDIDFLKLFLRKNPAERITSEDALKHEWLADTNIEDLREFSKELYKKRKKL
Sequence of Plasmodium falciparum protein kinase 6 (PK6, PF3D7_1337100) (Q8IDW1 1-305): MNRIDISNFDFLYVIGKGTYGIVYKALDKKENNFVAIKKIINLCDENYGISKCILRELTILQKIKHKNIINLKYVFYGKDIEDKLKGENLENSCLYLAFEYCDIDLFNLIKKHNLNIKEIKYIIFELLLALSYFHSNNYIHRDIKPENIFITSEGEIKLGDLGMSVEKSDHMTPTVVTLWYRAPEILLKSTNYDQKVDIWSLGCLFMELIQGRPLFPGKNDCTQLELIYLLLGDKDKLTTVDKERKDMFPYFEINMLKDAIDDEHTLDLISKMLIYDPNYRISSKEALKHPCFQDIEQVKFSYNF
Sequence of L-lactate dehydrogenase (Plasmodium falciparum (isolate CDC / Honduras)) (Q27743 whole entry, looked up): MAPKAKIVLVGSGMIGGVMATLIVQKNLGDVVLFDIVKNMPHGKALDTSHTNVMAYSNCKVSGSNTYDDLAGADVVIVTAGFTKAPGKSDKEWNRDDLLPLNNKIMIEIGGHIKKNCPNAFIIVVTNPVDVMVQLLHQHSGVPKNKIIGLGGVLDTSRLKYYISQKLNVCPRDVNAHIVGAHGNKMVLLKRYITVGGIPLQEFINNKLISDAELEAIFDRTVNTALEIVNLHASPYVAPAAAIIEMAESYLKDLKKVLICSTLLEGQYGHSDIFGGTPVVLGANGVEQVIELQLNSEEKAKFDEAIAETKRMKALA
Sequence of Calcium-dependent protein kinase 1 (Plasmodium falciparum (isolate 3D7)) (P62344 whole entry, looked up): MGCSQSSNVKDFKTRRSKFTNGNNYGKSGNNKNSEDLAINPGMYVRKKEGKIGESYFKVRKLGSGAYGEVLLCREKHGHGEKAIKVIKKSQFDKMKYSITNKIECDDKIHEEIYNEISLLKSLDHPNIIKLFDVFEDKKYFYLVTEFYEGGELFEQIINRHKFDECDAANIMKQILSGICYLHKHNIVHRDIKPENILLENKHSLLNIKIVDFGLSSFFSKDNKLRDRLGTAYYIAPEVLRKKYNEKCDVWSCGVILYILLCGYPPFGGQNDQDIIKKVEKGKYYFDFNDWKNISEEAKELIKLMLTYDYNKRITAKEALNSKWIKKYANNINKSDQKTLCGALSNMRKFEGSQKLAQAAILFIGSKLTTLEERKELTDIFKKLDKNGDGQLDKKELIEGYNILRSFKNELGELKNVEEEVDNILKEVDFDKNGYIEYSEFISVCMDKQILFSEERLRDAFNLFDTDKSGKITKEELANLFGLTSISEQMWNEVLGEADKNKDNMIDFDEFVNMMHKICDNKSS

Regarding `COc1cc(F)c2ncc(F)c(CCN3C[C@H](CNCc4ccc5c(n4)NC(=O)CS5)[C@H](O)C3)c2c1`, the values for the growth inhibition in experiment [1] and in experiment [4] were 47% and 91% (active), respectively. Moreover, the figures for the inhibition in experiment [2] and in experiment [3] were 10% and 2%, respectively. The result in experiment [5], in experiment [6], in experiment [7] and in experiment [8] was inactive.

Regarding `Cc1ccc(Nc2nc(NN=Cc3ccc(-c4ccc([N+](=O)[O-])cc4)o3)nc(N3CCOCC3)n2)cc1Cl`, the growth inhibition was 47% in experiment [1] and 95% (active) in experiment [4]. For the same compound, the figures for the inhibition in experiment [2] and in experiment [3] were 12% and -1%, respectively. Further, the outcome in experiment [5], in experiment [6], in experiment [7] and in experiment [8] was inactive.

As to `Cc1nc(N)nc(N)c1-c1cc(Cl)c(N)c(Cl)c1`, the results for the growth inhibition in experiment [1] and in experiment [4] were 2% and 94% (active), respectively. In addition, the inhibition is 62% (active) in experiment [2] and 6% in experiment [3]. Besides, the outcome in experiment [5], in experiment [6], in experiment [7] and in experiment [8] was inactive.

As to `O=C(Nc1cccnc1)c1cc(-c2cccnc2)nc2ccc(Cl)cc12`, the growth inhibition is 50% (active) in experiment [1] and 97% (active) in experiment [4]. The inhibition is 45% in experiment [2] and -6% in experiment [3]. Also, the outcome in experiment [5], in experiment [6], in experiment [7] and in experiment [8] was inactive.

As for `COc1cc(NC(=O)C(c2ccc(Cl)cc2)C(C)C)cc(OC)c1OC` (stereo not given), the growth inhibition was 100% (active) in experiment [1] and 101% (active) in experiment [4]. The inhibition in experiment [2] is 10%; in experiment [3], -1%. In addition, the result in experiment [5], in experiment [6], in experiment [7] and in experiment [8] was inactive.

For `O=C(N[C@H]1CCN(Cc2ccc(OCCN3CCNCC3)c3ccccc23)C1)c1ccc(Cl)c(Cl)c1`, the growth inhibition in experiment [1] is 99% (active); in experiment [4] it was 100% (active). In addition, the inhibition is 53% (active) in experiment [2] and -2% in experiment [3]. Further, the result in experiment [5], in experiment [6], in experiment [7] and in experiment [8] was inactive.

With `Cc1cc(N[C@@H](CC(C)C)C(=O)NCCOc2ccccc2)nc(NCCOc2ccccc2)n1`, the growth inhibition in experiment [1] was 6%; in experiment [4], 89% (active). Moreover, the inhibition in experiment [2] was -4%; in experiment [3], -2%. Also, the result in experiment [5], in experiment [6], in experiment [7] and in experiment [8] was inactive.

On to `O=[N+]([O-])c1cccc(CNCC2CCN(Cc3ccc(O)cc3)CC2)c1`, for which the figures for the growth inhibition in experiment [1] and in experiment [4] were 5% and 98% (active), respectively. Also, the inhibition was 8% in experiment [2] and 1% in experiment [3]. Further, the result in experiment [5], in experiment [6], in experiment [7] and in experiment [8] was inactive.

On to `Cc1cccc2[nH]c(-c3ccc(-c4cccc(NC(=O)NCc5ccc(F)cc5)c4)cc3)nc12`, for which the growth inhibition in experiment [1] is 100% (active); in experiment [4], 101% (active). For the same compound, the inhibition in experiment [2] is 82% (active); in experiment [3], -1%. Further, the result in experiment [5], in experiment [6], in experiment [7] and in experiment [8] was inactive.

For the compound `OC(CNCCCc1ccccc1)c1cc(OCc2ccccc2)cc(OCc2ccccc2)c1` (stereo not given), the figures for the growth inhibition in experiment [1] and in experiment [4] were 85% (active) and 93% (active), respectively. The inhibition is 8% in experiment [2] and 4% in experiment [3]. The result in experiment [5], in experiment [6], in experiment [7] and in experiment [8] was inactive.

In the case of `Cc1cc(N[C@@H](CC(C)C)C(=O)NCCc2ccccc2)nc(NCCc2ccc(F)cc2)n1`, the growth inhibition is 53% (active) in experiment [1] and 98% (active) in experiment [4]. Moreover, the inhibition is 12% in experiment [2] and -1% in experiment [3]. The result in experiment [5], in experiment [6], in experiment [7] and in experiment [8] was inactive.

Take `N#Cc1ccccc1C1CCN(C2CCC(Nc3cc(-c4cccnc4)ccn3)CC2)CC1` (stereo not given): the growth inhibition was 78% (active) in experiment [1] and 100% (active) in experiment [4]. Further, the inhibition in experiment [2] is 38%; in experiment [3], 5%. The outcome in experiment [5], in experiment [6], in experiment [7] and in experiment [8] was inactive.

As for `COc1cc2nc(NCCN3CCOCC3)n3nc(-c4ccccc4)nc3c2cc1OC`, the figures for the growth inhibition in experiment [1] and in experiment [4] were 98% (active) and 96% (active), respectively. For the same compound, the inhibition in experiment [2] was 15%; in experiment [3], -3%. Besides, the outcome in experiment [5], in experiment [6], in experiment [7] and in experiment [8] was inactive.

Regarding `O=C(Nc1ccc(OC2CCN(Cc3ccccc3)C2)c(Cl)c1)c1ccco1` (stereo not given), the growth inhibition in experiment [1] is 94% (active); in experiment [4], 95% (active). In addition, the inhibition in experiment [2] was 13%; in experiment [3], 6%. Further, the outcome in experiment [5], in experiment [6], in experiment [7] and in experiment [8] was inactive.

With `COc1cccc(C2=CC(C)(C)Oc3cc(OCCN(C)C)ccc32)c1`, the growth inhibition was 96% (active) in experiment [1] and 97% (active) in experiment [4]. The results for the inhibition in experiment [2] and in experiment [3] were 57% (active) and -4%, respectively. The outcome in experiment [5], in experiment [6], in experiment [7] and in experiment [8] was inactive.

Turning to `O=C(N[C@H]1CCN(CCc2ccc(O[C@H]3CCNC3)c(Cl)c2)C1)c1ccc(Cl)c(Cl)c1`, the growth inhibition in experiment [1] is -1%; in experiment [4], 101% (active). Moreover, the inhibition in experiment [2] was 26%; in experiment [3], 2%. Further, the outcome in experiment [5], in experiment [6], in experiment [7] and in experiment [8] was inactive.

For `NC(N)=Nc1nc(-c2ccc(NCc3ccc(CNc4cccc(-c5csc(N=C(N)N)n5)c4)cc3)cc2)cs1`, the growth inhibition in experiment [1] was 99% (active); in experiment [4] it was 102% (active). For the same compound, the inhibition in experiment [2] was 11%; in experiment [3], 0%. Further, the outcome in experiment [5], in experiment [6], in experiment [7] and in experiment [8] was inactive.

In the case of `COc1cc(Cc2cnc(N)nc2N)cc(OCCCc2cc(OCc3ccccc3)no2)c1OC`, the growth inhibition is 4% in experiment [1] and 86% (active) in experiment [4]. Also, the values for the inhibition in experiment [2] and in experiment [3] were 30% and 2%, respectively. Also, the result in experiment [5], in experiment [6], in experiment [7] and in experiment [8] was inactive.

For the compound `c1cc(CNCCc2ccncc2)cc(-c2ccc(-c3nc4ccccc4[nH]3)cc2)c1`, the growth inhibition in experiment [1] was 97% (active); in experiment [4], 99% (active). Moreover, the inhibition in experiment [2] is 28%; in experiment [3] it was 5%. Moreover, the outcome in experiment [5], in experiment [6], in experiment [7] and in experiment [8] was inactive.

As for `C=CCOC(=O)N1CCC(CNCc2ccc(-c3cccc(-c4nc5ccc(F)cc5[nH]4)c3)cc2)C1` (stereo not given), the growth inhibition in experiment [1] is 99% (active); in experiment [4] it was 102% (active). For the same compound, the inhibition in experiment [2] was 26%; in experiment [3], -2%. Besides, the outcome in experiment [5], in experiment [6], in experiment [7] and in experiment [8] was inactive.
